Data: the supplement of paper PMC8728848
This is one part of a sample in which the strongest signals are shown more often than they occur.

Legend:
Test in all cases: glycan array binding signal (z-score within array); higher = stronger binding
Details in all cases: glycan notation: IUPAC condensed, linker removed
[1] = target: Fuc(a1-2)Gal(b1-3)GalNAc(a1-3)[Fuc(a1-2)]Gal(b1-4)GlcNAc
In short: (§1)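 The binding signal is a Z-score computed within each array and averaged over linkers. Arrays of the same protein sequence at different concentrations or buffers were also averaged together. Data originate from 3228 arrays in the Consortium for Functional Glycomics database, kept only where the protein sequence was available.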

[2] = target: Fuc(a1-2)Gal(b1-4)GlcNAc(b1-2)Man(a1-3)[Fuc(a1-2)Gal(b1-4)GlcNAc(b1-2)Man(a1-6)]Man(b1-4)GlcNAc(b1-4)[Fuc(a1-6)]GlcNAc
In short: as §1

[3] = target: Fuc(a1-2)Gal(b1-4)[Fuc(a1-3)]GlcNAc(b1-2)Man(a1-3)[Fuc(a1-2)Gal(b1-4)[Fuc(a1-3)]GlcNAc(b1-2)Man(a1-6)]Man(b1-4)GlcNAc(b1-4)[Fuc(a1-6)]GlcNAc
In short: as §1

[4] = target: Fuc(a1-2)Gal(b1-4)[Fuc(a1-3)]GlcNAc(b1-3)Gal(b1-4)[Fuc(a1-3)]GlcNAc
In short: as §1

[5] = target: Fuc(a1-2)Gal(b1-4)[Fuc(a1-3)]GlcNAc(b1-3)Gal(b1-4)[Fuc(a1-3)]GlcNAc(b1-3)Gal(b1-4)[Fuc(a1-3)]GlcNAc
In short: as §1

[6] = target: Fuc(a1-2)Gal(b1-4)[Fuc(a1-3)]GlcNAc(b1-3)[Neu5Ac(a2-6)Gal(b1-4)GlcNAc(b1-6)]Gal(b1-4)Glc
In short: as §1

[7] = target: Fuc(a1-2)[Gal(a1-3)]Gal
In short: as §1

[8] = target: Fuc(a1-2)[Gal(a1-3)]Gal(b1-3)GlcNAc
In short: as §1

[9] = target: Fuc(a1-2)[Gal(a1-3)]Gal(b1-3)GlcNAc(b1-3)GalNAc
In short: as §1

[10] = target: Fuc(a1-2)[Gal(a1-3)]Gal(b1-4)[Fuc(a1-3)]GlcNAc(b1-3)GalNAc
In short: as §1

[11] = target: Fuc(a1-2)[GalNAc(a1-3)]Gal(b1-3)GalNAc(a1-3)[Fuc(a1-2)]Gal(b1-4)GlcNAc
In short: as §1

[12] = target: Fuc(a1-2)[GalNAc(a1-3)]Gal(b1-3)GlcNAc
In short: as §1

[13] = target: Fuc(a1-2)[GalNAc(a1-3)]Gal(b1-4)GlcNAc(b1-3)Gal(b1-4)GlcNAc(b1-3)Gal(b1-4)GlcNAc
In short: as §1

[14] = target: Fuc(a1-2)[GalNAc(a1-3)]Gal(b1-4)GlcNAc(b1-3)[Fuc(a1-2)[GalNAc(a1-3)]Gal(b1-4)GlcNAc(b1-6)]GalNAc
In short: as §1

[15] = target: Fuc(a1-3)[Gal(b1-4)]GlcNAc(b1-3)Gal(b1-3)[Fuc(a1-4)]GlcNAc
In short: as §1

[16] = target: Fuc(a1-3)[Gal(b1-4)]GlcNAc(b1-3)Gal(b1-4)[Fuc(a1-3)]GlcNAc
In short: as §1

[17] = target: Fuc(a1-3)[Gal(b1-4)]GlcNAc(b1-3)Gal(b1-4)[Fuc(a1-3)]GlcNAc(b1-3)Gal(b1-4)[Fuc(a1-3)]GlcNAc
In short: as §1

[18] = target: Fuc(a1-3)[Gal3S(b1-4)]GlcNAc6S
In short: as §1

[19] = target: Fuc(a1-3)[GalNAc(b1-4)]GlcNAc6S
In short: as §1

[20] = target: Gal(a1-3)Gal(b1-4)Glc
In short: as §1

[21] = target: Gal(a1-3)Gal(b1-4)[Fuc(a1-3)]GlcNAc(b1-2)Man(a1-3)[Gal(a1-3)Gal(b1-4)[Fuc(a1-3)]GlcNAc(b1-2)Man(a1-6)]Man(b1-4)GlcNAc(b1-4)GlcNAc
In short: as §1

[22] = target: Gal(a1-4)Gal(b1-3)GlcNAc(b1-2)Man(a1-3)[Gal(a1-4)Gal(b1-3)GlcNAc(b1-2)Man(a1-6)]Man(b1-4)GlcNAc(b1-4)GlcNAc
In short: as §1

[23] = target: Gal(b1-3)GlcNAc(b1-3)Gal(b1-3)GlcNAc
In short: as §1

[24] = target: Gal(b1-3)[Fuc(a1-4)]GlcNAc(b1-3)Gal(b1-3)[Fuc(a1-4)]GlcNAc
In short: as §1

[25] = target: Gal(b1-4)GlcNAc(b1-2)[Gal(b1-4)GlcNAc(b1-6)]Man(a1-6)[GlcNAc(b1-4)][Gal(b1-4)GlcNAc(b1-2)Man(a1-3)]Man(b1-4)GlcNAc(b1-4)GlcNAc
In short: as §1

[26] = target: Gal(b1-4)GlcNAc(b1-3)Gal(b1-4)GlcNAc(b1-2)[Gal(b1-4)GlcNAc(b1-3)Gal(b1-4)GlcNAc(b1-6)]Man(a1-6)[Gal(b1-4)GlcNAc(b1-3)Gal(b1-4)GlcNAc(b1-2)Man(a1-3)]Man(b1-4)GlcNAc(b1-4)GlcNAc
In short: as §1

[27] = target: Gal(b1-4)GlcNAc(b1-3)Gal(b1-4)GlcNAc(b1-3)Gal(b1-4)GlcNAc(b1-2)Man(a1-3)[Gal(b1-4)GlcNAc(b1-3)Gal(b1-4)GlcNAc(b1-3)Gal(b1-4)GlcNAc(b1-2)Man(a1-6)]Man(b1-4)GlcNAc(b1-4)[Fuc(a1-6)]GlcNAc
In short: as §1

[28] = target: Gal(b1-4)GlcNAc(b1-3)Gal(b1-4)GlcNAc(b1-3)[Gal(b1-4)GlcNAc(b1-3)Gal(b1-4)GlcNAc(b1-6)]GalNAc
In short: as §1

[29] = target: Gal(b1-4)GlcNAc(b1-3)Gal(b1-4)GlcNAc(b1-6)[Gal(b1-3)]GalNAc
In short: as §1

[30] = target: Gal3S(b1-3)GlcNAc
In short: as §1

B1: DC-Sign (Homo sapiens), Q9NNX6 (protein)
chain: MSDSKEPRLQQLGLLEEEQLRGLGFRQTRGYKSLAGCLGHGPLVLQLLSFTLLAGLLVQVSKVPSSISQEQSRQDAIYQNLTQLKAAVGELSEKSKLQEIYQELTQLKAAVGELPEKSKLQEIYQELTRLKAAVGELPEKSKLQEIYQELTWLKAAVGELPEKSKMQEIYQELTRLKAAVGELPEKSKQQEIYQELTRLKAAVGELPEKSKQQEIYQELTRLKAAVGELPEKSKQQEIYQELTQLKAAVERLCHPCPWEWTFFQGNCYFMSNSQRNWHDSITACKEVGAQLVVIKSAEEQNFLQLQSSRSNRFTWMGLSDLNQEGTWQWVDGSPLLPSFKQYWNRGEPNNVGEEDCAEFSGNGWNDDKCNLAKFWICKKSAASCSRDEEQFLSPAPATPNPPPA
glycan array binding signal (z-score) [1]: -0.14
glycan array binding signal (z-score) [2]: -0.182
glycan array binding signal (z-score) [3]: 9.49
glycan array binding signal (z-score) [4]: 12.6
glycan array binding signal (z-score) [5]: 6.53
glycan array binding signal (z-score) [6]: -0.045
glycan array binding signal (z-score) [7]: 0.684
glycan array binding signal (z-score) [8]: -0.126
glycan array binding signal (z-score) [9]: -0.189
glycan array binding signal (z-score) [10]: -0.164
glycan array binding signal (z-score) [11]: -0.193
glycan array binding signal (z-score) [12]: -0.122
glycan array binding signal (z-score) [13]: -0.15
glycan array binding signal (z-score) [14]: -0.189
glycan array binding signal (z-score) [15]: 5.28
glycan array binding signal (z-score) [16]: 2.48
glycan array binding signal (z-score) [17]: 8.36
glycan array binding signal (z-score) [18]: -0.13
glycan array binding signal (z-score) [19]: 1.43
glycan array binding signal (z-score) [20]: -0.198
glycan array binding signal (z-score) [21]: -0.165
glycan array binding signal (z-score) [22]: -0.131
glycan array binding signal (z-score) [23]: -0.156
glycan array binding signal (z-score) [24]: 2.51
glycan array binding signal (z-score) [25]: -0.187
glycan array binding signal (z-score) [26]: 0.026
glycan array binding signal (z-score) [27]: -0.137
glycan array binding signal (z-score) [28]: -0.146
glycan array binding signal (z-score) [29]: -0.097
glycan array binding signal (z-score) [30]: -0.136
